“And” between values parts separate entries of the source, which are not always exact repeats. Identical values can stand only once. Records with an inconclusive call do not appear. A structure can be active in one record and inactive in another. The source made the active and inactive calls. Rule for the calls, unless noted: active = hit-call score of the fitted dose curve at least 0.9, where 1 is the maximum; inconclusive = response in the unintended direction; inactive = score below 0.9.
Experiments:
[1] = read-out: UDP glucuronosyltransferase (UGT1A1), UGT1A1 (gene 54658); experiment: LTEA_HepaRG_UGT1A1: Life Technologies and Expression Analysis (LTEA) Assay for UDP glucuronosyltransferase (UGT1A1) using HepaRG (AID 2283538; active = hit-call score of the fitted dose curve at least 0.9, where 1 is the maximum; inactive = score below 0.9); conditions: mRNA level, 48 h; actives raise or lower the signal
Outline: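 UGT1A1 transcript level, measured by qRT-PCR with three housekeeping genes for normalization, after 48 h treatment of human HepaRG cells (0.5% DMSO, duplicates, up to 100 uM, half-log steps, 8 points). Curves fit both directions against DMSO baseline.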

[2] = read-out: UDP glucuronosyltransferase (UGT1A6), UGT1A6 (gene 54578); experiment: LTEA_HepaRG_UGT1A6: Life Technologies and Expression Analysis (LTEA) Assay for UDP glucuronosyltransferase (UGT1A6) using HepaRG (AID 2283539; active = hit-call score of the fitted dose curve at least 0.9, where 1 is the maximum; inactive = score below 0.9); conditions: mRNA level, 48 h; actives raise or lower the signal
Outline: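 Expression was quantified by TaqMan qRT-PCR on Fluidigm arrays with ACTB/GAPDH/POLR2A normalization and bidirectional fitting against 0.5% DMSO. HepaRG cells (~100,000/well) were treated in duplicate for 48 h at eight half-log concentrations up to 100 uM in serum-free induction medium.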

[3] = read-out: X-box binding protein 1 (XBP1), XBP1 (gene 7494); experiment: LTEA_HepaRG_XBP1: Life Technologies and Expression Analysis (LTEA) Assay for X-box binding protein 1 (XBP1) using HepaRG (AID 2283540; active = hit-call score of the fitted dose curve at least 0.9, where 1 is the maximum; inactive = score below 0.9); conditions: mRNA level, 48 h; actives raise or lower the signal
Outline: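 XBP1 transcript by qRT-PCR (housekeeping-normalized: ACTB, GAPDH, POLR2A) after 48 h chemical treatment of HepaRG cells, 8-point half-log series topping at 100 uM, vehicle 0.5% DMSO. Gain and loss of signal fitted relative to DMSO.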

[4] = LTEA_HepaRG_LDH_cytotoxicity: Cytotoxicity Assessment in the Life Technologies and Expression Analysis (LTEA) Assay (AID 2283563);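 for AC50: LDH activity released into spent culture medium as a marker of cell death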
Outline: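 LDH release into culture medium read after 48 h chemical treatment of HepaRG cells. Duplicate wells, eight-point half-log series topping at 100 uM, 0.5% DMSO vehicle and baseline.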

[5] = ATG_XTT_Cytotoxicity: Cytotoxicity Assessment in the Attagene TRANS-FACTORIAL HepG2 Assay (AID 2283584);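 for AC50: cells exposed to compound for 24 h before reading; active means loss of viability signal versus DMSO baseline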
Outline: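 Viability endpoint from XTT after 24 h chemical exposure of reporter-transfected human HepG2 liver cells; signal loss fitted relative to DMSO negative control.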

[6] = target: Cellular tumor antigen p53 (Homo sapiens) (UniProt P04637); experiment: TOX21_p53_BLA_p2_ratio: Tox21 HCT-116 p53 Agonism Beta-lactamase Assay, Ratio, Phase 2 (AID 2283592)
Sequence of Cellular tumor antigen p53 (Homo sapiens) (P04637 whole entry, looked up): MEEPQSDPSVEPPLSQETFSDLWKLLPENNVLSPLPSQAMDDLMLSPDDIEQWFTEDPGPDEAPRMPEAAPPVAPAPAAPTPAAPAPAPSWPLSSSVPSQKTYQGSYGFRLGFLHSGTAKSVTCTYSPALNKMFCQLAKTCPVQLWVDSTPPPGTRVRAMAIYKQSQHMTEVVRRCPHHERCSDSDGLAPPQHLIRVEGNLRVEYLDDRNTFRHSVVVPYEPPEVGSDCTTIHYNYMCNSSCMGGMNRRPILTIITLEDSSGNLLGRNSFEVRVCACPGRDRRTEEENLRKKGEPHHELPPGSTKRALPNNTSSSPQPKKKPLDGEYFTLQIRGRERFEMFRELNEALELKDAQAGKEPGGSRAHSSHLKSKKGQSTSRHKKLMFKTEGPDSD
Outline: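 Read-out is the blue/green (460/530 nm, 405 nm excitation) ratio after 2 h CCF4-AM loading, fitted as gain versus DMSO. Compounds, pinned at 217-fold dilution from DMSO stocks, stayed 16 h on HCT-116 beta-lactamase reporter cells seeded 5 h earlier.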

[7] = target: Cellular tumor antigen p53 (Homo sapiens) (UniProt P04637); experiment: TOX21_p53_BLA_p4_ratio: Tox21 HCT-116 p53 Agonism Beta-lactamase Assay, Ratio, Phase 4 (AID 2283601)
Outline: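 HCT-116 p53 beta-lactamase reporter cells (4000/well) preincubated 5 h, then compound (217-fold dilution of DMSO stock) for 16 h at 37C. CCF4-AM substrate added 2 h at room temperature; 460/530 nm emission ratio fitted upward versus DMSO.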

[8] = Tanguay_ZF_120hpf_MORT_legacy: (Legacy) Oregon State University Tanguay Lab 120 Hour Post-fertilization zebrafish Assay for Mortality (AID 2283633);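 for AC50: fitted as increase in binary mortality versus DMSO negative control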
Outline: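 Static waterborne exposure from 6 to 120 hpf at 28C of single dechorionated wild-type (5D) embryos per well, 0.64% DMSO final. Death recorded present/absent by brightfield at 24 and 120 hpf.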

[9] = Tanguay_ZF_120hpf_AXIS_legacy: (Legacy) Oregon State University Tanguay Lab 120 Hour Post-fertilization zebrafish Assay for Body Axis Malformation (AID 2283635);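 for AC50: potency for an increased fraction of larvae scored with body axis malformation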
Outline: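 Binary scoring of axis defects at 120 hpf under brightfield, fitted positive versus DMSO. Tropical 5D embryos, chorion removed by pronase at 4 hpf, were singly exposed in sealed, dark plates at 28C from 6 hpf; DMSO 0.64% final.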

[10] = Tanguay_ZF_120hpf_EYE_legacy: (Legacy) Oregon State University Tanguay Lab 120 Hour Post-fertilization zebrafish Assay for Eye Malformation (AID 2283636);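 note: binary presence or absence of eye malformation scored by brightfield in 120 hpf larvae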
Outline: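 5D wild-type embryos, pronase-dechorionated at 4 hpf; static exposure 6–120 hpf, 28C, dark; DMSO 0.64% final; 5uM trimethyltin chloride positive control. Binary eye-defect scoring at 120 hpf; dead embryos not scored.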

[11] = Tanguay_ZF_120hpf_SNOU_legacy: (Legacy) Oregon State University Tanguay Lab 120 Hour Post-fertilization zebrafish Assay for Snout Malformation (AID 2283637)
Outline: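 Binary brightfield scoring of snout malformation at 120 hpf. Dechorionated 5D wild-type embryos, one per well, static exposure from 6 hpf at 28C, sealed and dark; final DMSO 0.64% (vol/vol), DMSO as baseline; 5uM trimethyltin chloride positive control.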

[12] = Tanguay_ZF_120hpf_JAW_legacy: (Legacy) Oregon State University Tanguay Lab 120 Hour Post-fertilization zebrafish Assay for Jaw Malformation (AID 2283638);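 for AC50: active means more embryos with jaw malformation than DMSO controls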
Outline: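 Binary jaw-malformation call at 120 hpf by brightfield microscopy. Embryos (Tropical 5D strain, chorion removed at 4 hpf) were dosed statically at 6 hpf, one per well, at 28C with 0.64% DMSO. Embryos that died were not scored.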

[13] = Tanguay_ZF_120hpf_OTIC_legacy: (Legacy) Oregon State University Tanguay Lab 120 Hour Post-fertilization zebrafish Assay for Otic Vesicle Malformation (AID 2283639)
Outline: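 Binary scoring of otic vesicle defects at 120 hpf in zebrafish (Tropical 5D) held under static exposure at 28C, sealed and shaded, with final DMSO 0.64%. Embryos dying by 24 or 120 hpf excluded; fitted positively against DMSO.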

[14] = target: Cellular tumor antigen p53 (Homo sapiens) (UniProt P04637); experiment: TOX21_p53_BLA_p3_ratio: Tox21 HCT-116 p53 Agonism Beta-lactamase Assay, Ratio, Phase 3 (AID 2283596)
Outline: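 Cells were seeded at 4000/well, rested 5 h at 37C, then dosed with DMSO compound solutions (217-fold dilution) for 16 h. CCF4-AM substrate was loaded for 2 h at room temperature, and the 460/530 nm emission ratio was fitted for gain of signal versus DMSO.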

[15] = TOX21_p53_BLA_p4_viability: Viability Assessment in the Tox21 HCT-116 p53 Agonism Beta-lactamase Assay, Phase 4 (AID 2283597);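 note: hits lower the luminescence signal meaning cytotoxicity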
Outline: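 Cytotoxicity as reduced cellular ATP (CellTiter-Glo luminescence, 30 min room temperature), measured in the same wells following the CCF4 FRET p53 reading. Human HCT-116 cells received compounds in DMSO (217-fold dilution) for 16 h.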

[16] = target: Cellular tumor antigen p53 (Homo sapiens) (UniProt P04637); experiment: TOX21_p53_BLA_p5_ratio: Tox21 HCT-116 p53 Agonism Beta-lactamase Assay, Ratio, Phase 5 (AID 2283599)
Outline: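 HCT-116 p53-bla cells (4000/well) plated 5 h, dosed with compound (217-fold DMSO dilution) for 16 h at 37 C; CCF4-AM substrate 2 h at room temperature. Activity is the 460/530 nm emission ratio (405 nm excitation), fitted in gain-of-signal direction versus DMSO.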

[17] = TOX21_p53_BLA_p5_viability: Viability Assessment in the Tox21 HCT-116 p53 Agonism Beta-lactamase Assay, Phase 5 (AID 2283600)
Outline: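 Viability came from CellTiter-Glo ATP luminescence, read after 30 min at room temperature. Before this, HCT-116 p53-bla cells (4000/well) had 16 hours of compound exposure at 37C, with DMSO stocks diluted 217-fold on transfer.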

[18] = Tanguay_ZF_120hpf_YSE_legacy: (Legacy) Oregon State University Tanguay Lab 120 Hour Post-fertilization zebrafish Assay for Yolk Sac Edema (AID 2283634);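 for AC50: actives raise the incidence of yolk sac edema above the DMSO baseline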
Outline: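 Presence or absence of yolk sac edema was recorded at 120 hpf in surviving larvae. These were wild-type Tropical 5D embryos, chorion removed at 4 hpf, held in static exposure at 28C from 6 hpf with 0.64% DMSO vehicle.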

[19] = TOX21_p53_BLA_p2_viability: Viability Assessment in the Tox21 HCT-116 p53 Agonism Beta-lactamase Assay, Phase 2 (AID 2283591);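 note: compound exposure lasted 16 h at 37 °C; actives lower the ATP signal meaning cytotoxicity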
Outline: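 HCT116 p53-bla cells, 4000/well, dosed after 5 h plating (217-fold dilution of DMSO stocks) and incubated 16 h at 37C. Viability taken as cellular ATP by CellTiter-Glo luminescence after 30 min RT; signal loss marks cytotoxicity.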

Measured: AC50

CCOC(=O)CC(O)(CC(=O)OCC)C(=O)OCC
not listed: [14] | [15] | [16] | [17] | [18] | [19]
inactive: all other assays above

O=C(O)Cc1cc(I)c(Oc2cc(I)c(O)c(I)c2)c(I)c1
active: [1] 61.5 µM | [2] 62.2 µM | [14] 28.2 µM | [15] 30.9 µM | [16] 30.6 µM | [17] 49.3 µM | [7] 33.1 µM | [8] 8.91 µM | [9] 0.0204 µM | [10] 0.0114 µM | [11] 0.00601 µM | [12] 0.00848 µM
inactive: [3] | [5] | [6] | [18] | [13]

CCCOC(=O)c1ccc(O)cc1
active: [18] 35 µM | [9] 46.4 µM | [11] 39.3 µM | [12] 10 µM | [13] 40 µM
not listed: [4] | [17]
inactive: all other assays above

Cc1oc(-c2ccccc2)nc1CCOc1ccc(C[C@H](Nc2ccccc2C(=O)c2ccccc2)C(=O)O)cc1
active: [1] 23.1 µM | [2] 16.8 µM | [4] 28.7 µM | [6] 72.3 µM | [14] 39.9 µM | [15] 6.19 µM | [16] 56 µM | [7] 41.6 µM | [8] 12.9 µM
inactive: [3] | [5] | [9] | [10] | [11] | [12] | [13]

C[C@@H]1C[C@H]2[C@@H]3CCC4=CC(=O)C=C[C@]4(C)[C@@]3(F)[C@@H](O)C[C@]2(C)[C@@]1(O)C(=O)COP(=O)(O)O
not listed: [4] | [7] | [14] | [17] | [18] | [19]
inactive: all other assays above

CCCCCCCCOC(=O)CCCCCCCCC(=O)OCCCCCCCC
not listed: [4] | [7] | [17] | [19]
inactive: all other assays above

CC(C)CCCCCCOC(=O)CCCCC(=O)OCCCCCCC(C)C
not listed: [4] | [5] | [9] | [14] | [16] | [17] | [18] | [19]
inactive: all other assays above

CC(O)C(=O)O (stereo unspecified)
inactive: [5] | [6] | [14] | [16] | [7]

OCCC(F)(F)C(F)(F)C(F)(F)C(F)(F)C(F)(F)C(F)(F)C(F)(F)C(F)(F)F
not listed: [4] | [10] | [12] | [13] | [15] | [17] | [18] | [19]
inactive: all other assays above

NC(=O)N(O)[C@@H]1C=C[C@H](Oc2cccc(Oc3ccc(F)cc3)c2)C1
active: [1] 75.5 µM | [2] 75.8 µM | [3] 28.2 µM | [6] 66.5 µM | [15] 84.2 µM | [7] 74.5 µM
not listed: [4] | [5] | [13] | [17] | [18]
inactive: all other assays above

O=C1OC2(c3ccccc31)c1cc(Br)c(O)c(Br)c1Oc1c2cc(Br)c(O)c1Br
inactive: [5] | [15] | [17]

CCCCCCCCCCCCCC[N+](C)(C)C
active: [5] 36.8 µM | [6] 43.8 µM and 11.3 µM | [14] 39.8 µM and 14.6 µM | [15] 52.4 µM and 13.2 µM and 35.4 µM | [16] 31.2 µM and 16.1 µM | [7] 63.8 µM and 26.6 µM and 23.1 µM
inactive: [5] | [6] | [14] | [16]

Cc1cc(CCN2CCN(c3nsc4ccccc34)CC2)cc2c1NC(=O)CC2(C)C
inactive: [3] | [14] | [16] | [8]
active: [1] 91.6 µM | [2] 79.5 µM | [6] 71.6 µM | [15] 74.3 µM | [7] 82.8 µM | [9] 5.38 µM | [10] 3.05 µM | [11] 3.18 µM | [12] 3.26 µM | [13] 6.42 µM

CCc1nn(C2CCCCC2)c2cc(C3(C#N)CCC(C(=O)O)CC3)ccc12 (stereo unspecified)
inactive: [2] | [3] | [15] | [16]
active: [1] 11.8 µM | [6] 46.3 µM | [14] 73.5 µM | [7] 75.2 µM | [18] 0.324 µM | [9] 0.384 µM | [10] 0.377 µM | [11] 0.344 µM | [12] 0.332 µM | [13] 3.66 µM

CN1CCC[C@H]1c1cccnc1
inactive: [1] | [2] | [3] | [5] | [8] | [9] | [10] | [11] | [12] | [13]

CCC(C)(C)C1CCC(O)CC1 (stereo unspecified)
not listed: [4] | [15] | [17] | [18] | [19]
inactive: all other assays above

ClC1=C(Cl)C(Cl)(Cl)C(Cl)=C1Cl
active: [14] 19.2 µM and 2.22 µM
not listed: [4] | [8] | [17] | [18] | [19]
inactive: all other assays above

C=C(C)C(=O)OCCC(F)(F)C(F)(F)C(F)(F)C(F)(F)C(F)(F)C(F)(F)F
not listed: [4] | [12] | [17] | [19]
inactive: all other assays above

Source: PubChem BioAssay (EPA / NIEHS)
